Test results: PubChem BioAssay AID1376 (SRMLSC, 2008)
Out of some 220,000 compounds screened, about 530 (0.24%) were called active. This excerpt belongs to a sample that is enriched for actives. Results with a measured potency or affinity are listed apart. Values without a mark were called inactive. No stated cut-off is given here; in the data, active means inhibition above about 13%; inconclusive means no clear call, values can overlap the other calls; inactive means below that.

What follows are compounds tested against Bifunctional protein GlmU (Mycobacterium tuberculosis (strain ATCC 25618 / H37Rv)) (UniProt P9WMN3) (assay: inhibition of mycobacterial GlmU enzyme – biochemical, glucosamine-1-phosphate acetyltransferase (AID 1376;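 further: 0% = complete reaction with vehicle and 100% = reaction without substrate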)). Settings: M. tuberculosis GlmU acetyltransferase enzyme assay; active compounds read high;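 tested at 30 µM in the primary screen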.
Sequence of Bifunctional protein GlmU (Mycobacterium tuberculosis (strain ATCC 25618 / H37Rv)) (P9WMN3 whole entry, looked up): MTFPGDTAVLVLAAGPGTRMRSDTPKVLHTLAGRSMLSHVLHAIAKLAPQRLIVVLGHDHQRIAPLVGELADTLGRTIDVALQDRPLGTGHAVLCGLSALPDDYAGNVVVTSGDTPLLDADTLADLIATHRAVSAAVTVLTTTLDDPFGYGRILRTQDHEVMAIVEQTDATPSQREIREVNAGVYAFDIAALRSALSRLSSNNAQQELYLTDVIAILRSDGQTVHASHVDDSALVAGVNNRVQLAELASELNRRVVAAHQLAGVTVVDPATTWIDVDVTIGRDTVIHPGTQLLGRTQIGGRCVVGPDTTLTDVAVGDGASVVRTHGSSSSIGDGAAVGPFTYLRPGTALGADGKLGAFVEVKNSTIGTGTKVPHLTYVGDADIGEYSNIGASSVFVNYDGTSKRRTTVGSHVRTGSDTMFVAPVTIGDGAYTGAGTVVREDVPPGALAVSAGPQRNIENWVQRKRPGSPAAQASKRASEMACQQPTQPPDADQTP

Compound	inhibition
CC1=C(C(=O)Nc2ccccn2)C(c2ccc(Cl)cc2)NC(=S)N1 (stereo not given)	2.47%
CNc1ccc(Br)cc(C(=O)/C=C/c2cccc(Cl)c2Cl)c1=O	13% (active)
Cc1cccc(CN2C(=O)c3ccccc3Sc3ccc(C(=O)O)cc32)c1	14.3% (active)
Cc1ccc(NC(=S)N/N=C2\CC(C)(C)Oc3ccc(O)cc32)cc1	0.56%
Cc1cc(C)nc(NN=C2CCCC2)n1	-4.71%
O=C(NCc1cccs1)c1cc2c(s1)CCCC2	0.13%
O=C(CN(Cc1ccccc1)S(=O)(=O)c1ccccc1)N/N=C/c1ccccc1C(=O)O	1.89%
Cc1nc(S/C(=C/c2ccc(-c3ccc(Cl)cc3)o2)C(=O)O)n[nH]1	-0.27%
CC(C)C/C=C1\CCc2c([nH]c3ccccc23)C1=O	-1.01%
NC(=O)c1ccccc1NC(=O)Nc1cccc2ccccc12	-1.2%
CCCCN(CCCC)CCNC(=O)CNC(=O)c1cccs1	2.63%
CC(C)(C)C(=O)COC(=O)c1cccc(NC(=O)c2ccco2)c1	3.57%
O=C(O)c1cc(-c2ccccc2)nc2nc(N3CCCCC3)sc12	-4.63%
CCOc1ccccc1/C=N/NC(=O)CNC(=O)c1ccc(S(=O)(=O)N2CCOCC2)cc1	0.48%
NC(=O)[C@H]1CC2(CC(c3cccc(NC(=O)CC(c4ccccc4)c4ccccc4)c3)=NO2)CN1C(=O)CC(c1ccccc1)c1ccccc1 (stereo not given in full)	2.76%
CS(=O)(=O)N(CC(=O)Nc1cccc(F)c1)c1cccc([N+](=O)[O-])c1	2.56%
Cc1c(NC(=O)c2ccc3c(c2)C(=O)N(Cc2ccco2)C3=O)cccc1C(=O)O	-0.73%
COC(=O)c1cc(O)cc(OC)c1C(=O)c1c(O)cc(C)cc1O	0%
CCOC(=O)c1ccc(N2N=C(C)/C(=C/C=C/c3ccco3)C2=O)cc1	3.89%
CCCCNC(=O)CSc1nc2ccc(N3CCOCC3)cc2c(=O)n1CCc1ccccc1	-5.21%
CC1CC(C)(C)NC(=S)N1CCCC(=O)Nc1ccc2c(c1)OCCO2 (stereo not given)	-3.18%
Cc1cc(C)n2nc(SCCC(=O)NCCc3ccccc3)nc2n1	-3.62%

Compound	inhibition
CCOc1ccc(/C=C2\SC(=S)NC2=O)cc1OC	0.99%
Cc1c(C(=O)O)cccc1-n1c(C)cc(/C=N/Nc2ccc([N+](=O)[O-])cn2)c1C	3.53%
c1cnc2ccc(C(c3nnnn3C3CCCCC3)N3CCN4CCCC4C3)cc2c1 (stereo not given)	-1.69%
CC(C1CC2CCC1C2)n1c(-c2ccco2)n[nH]c1=S (stereo not given)	-2.34%
NC(=S)n1[nH]c(-c2ccc([N+](=O)[O-])cc2)c(N=Nc2ccccc2[N+](=O)[O-])c1=O	-2.18%
COc1ccc(CSc2nnc(NC(C)=O)s2)cc1[N+](=O)[O-]	-1.4%
CC(C)c1cc(NCC2CCCO2)n2c(nc3ccccc32)c1C#N (stereo not given)	5.33%
Cc1ccccc1C(=O)N1CCN(c2ccc([N+](=O)[O-])c(NCc3cccnc3)c2)CC1	14.5% (active)
COc1ccc(N2C(=O)C(Cl)=C(Nc3ccccc3OC)C2=O)cc1	3.86%
Cc1noc(C)c1C(=O)N1CCc2ccccc21	12.9% (active)
Cc1ccc(NC(=O)c2cccc(C(=O)OC(C)C)n2)c(Br)c1	-4.22%
COc1ccc(C(=O)NC(Oc2ccccc2)C(Cl)(Cl)Cl)cc1 (stereo not given)	46.8% (active)
COc1ccc(-n2c(SCC(=O)NCCCN3CCCC3=O)nnc2C(C)N2CCCCC2)cc1 (stereo not given)	-0.73%
O=[N+]([O-])c1ccc(NCc2ccccc2)c2nonc12	0.67%
COc1cc(-c2ccc(Nc3ccccc3C(=O)O)c(OC)c2)ccc1Nc1ccccc1C(=O)O	27.4% (active)
Cc1nc(NC(N)=S)sc1C(=O)Nc1ccccc1	14.8% (active)
Cc1ccc(/C=C2\SC(=S)N(/N=C/c3cc([N+](=O)[O-])ccc3O)C2=O)o1	46.9% (active)
CCOC(=O)N1CCC(N(CCN(C)C)C(=S)Nc2ccccc2Cl)CC1	0.75%
Cc1cc(C)c(S(=O)(=O)/N=C2\C=CC(=O)C(Cl)=C2)c(C)c1	14.5% (active)
COc1ccc(OC)c(-c2oc3ccccc3c(=O)c2O)c1	0.78%
CCCNCc1cc(Br)ccc1OCC(=O)NCCc1ccccc1	0.38%
Cc1ccc(-n2c(SCC(=O)NC3CCS(=O)(=O)C3)nc3ccccc3c2=O)cc1 (stereo not given)	-6.07%

Compound	inhibition
Cc1coc(NC(=O)CSc2nc(-c3ccncc3)cc(C(F)(F)F)c2C#N)n1	-2.15%
NNC(=O)COc1ccc(-c2n[nH]c(C(F)(F)F)c2-c2ccc(Br)cc2)c(O)c1	-2.65%
CC1=C(C(=O)OCc2ccccc2)C(c2ccsc2)NC(=O)N1C (stereo not given)	0.99%
CC(C)(C)N1C(=O)c2ccccc2NC(=O)N1Cc1ccccc1	-6.09%
O=C1CSC(=S)N1/N=C/c1ccc(O)c([N+](=O)[O-])c1	55.6% (active)
Cc1onc(-c2ccccc2)c1C(=O)N1CCc2ccccc21	-2.16%
O=c1cc(-c2ccc(O)cc2)oc2ccc(O)cc12	-0.88%
COc1ccc(C(=O)NC(=S)NC(C)C)cc1Br	4.89%
Cn1c(=O)c(C(=O)Nc2ncccc2O)c(O)c2ccccc21	2.25%
Cc1cc(-c2ccccc2C(=O)NCc2ccccc2)on1	2.22%
O=C(N/N=C/c1cccn1-c1cccc(C(=O)O)c1)Nc1ccccc1	7.06%
O=C(O)c1cccc(N2C(=O)/C(=C/c3ccc(SCc4ccc(Cl)cc4)o3)SC2=S)c1	33.7% (active)
CCOC(=O)/C(C#N)=C/Nc1ccccc1OC	1.82%
COc1cc(CNn2cn[nH]c2=S)cc(Cl)c1OCc1ccccc1	-2.33%
O=C(CC1C(=O)N(c2ccccc2)C(=O)N1Cc1ccco1)Nc1ccccc1 (stereo not given)	0.18%
O=C(c1ccccc1F)N1CCCC(C(=O)N2CCN(c3ccccc3)CC2)C1 (stereo not given)	4.78%
CN(C(=O)CC(=O)Nc1ccc(Cl)c(Cl)c1)c1ccccc1	0.26%
COc1ccc(S(=O)(=O)N2CCOCC2)cc1NC(=O)COC(=O)c1ccc(C)s1	0.67%
CCCCN(CC)CCNC(=O)c1cn(-c2ccc(Cl)cc2)c(=O)c2ccccc12	-2.06%
O=C(Nc1cccc(C(=O)N2CCOCC2)c1)c1cccnc1	2.11%
CC1=NN(c2ccccc2)C(=O)/C1=C/c1c(O)n(-c2ccc(F)cc2)[nH]c1=O	7.97%
